# DT40 TDP1 CPT: DT40-hTDP1 cell growth loss with CPT; chicken DT40 Tdp1-/-;hTDP1 cells + 20 nM CPT, ATP luminescence, 48 h; Potency, µM (doses to about 46.2 µM), for inactives: top-dose activity change, negative = growth inhibition, most hits filed as inhibitors; actives 12% (n = 420,000); note: potency is the fitted concentration of half-maximal effect; nearly all actives have a fitted effect of over 55% in size
#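 Chicken DT40 Tdp1-/- cells stably complemented with human TDP1 were seeded at 400 cells/well in medium containing 20 nM camptothecin, exposed to pin-transferred compounds, and grown at 37 °C for at least 48 hr. Viability was read as ATP luminescence.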
# ELG1 DNA repair: inhibitors of ELG1-dependent DNA repair in HEK293T cells; HEK293T ELG1-luciferase reporter, luminescence, 16 h; DNA damage induced by 5-fluorouridine; Potency, µM (series often up to 46.1 µM), for the others: at the top dose activity change, negative = inhibition, usual class: inhibitors; actives 2.3% (n = 330,000); AID 504467; note: potency is the fitted concentration of half-maximal effect; nearly all actives have a fitted effect of over 55% in size
#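 Step one: seed 2,000 cells per well. Step two: pin-transfer compound or DMSO alongside 5-fluorouridine. Step three: incubate 16 hr, 37 °C, 5% CO2. Step four: add ONE-Glo, wait 30 min, read luminescence.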
# IL1B secr inh: inflammasome signaling inhibition, IL-1 beta readout; THP-1 LPS/ATP IL-1B secretion, AlphaLISA, 16 h; hits give low values; activity change, % at 57.5 µM; actives 4.7% (n = 360,000); AID 743279; in the data active = activity change below about -50%; inconclusive = mostly about -30% to -49%
#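 THP-1 cells pretreated 1 hr with compounds (up to 57.5 uM final), then stimulated with LPS (250 ng/mL final) plus ATP (1.25 mM final); secreted IL-1B measured by AlphaLISA after 16 hr, decreased signal indicating inhibition.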
# DT40 TDP1 no CPT: qHTS for Inhibitors of human tyrosyl-DNA phosphodiesterase 1 (TDP1): qHTS in cells in absence of CPT; Potency, µM (titrated, usually from 46.2 µM), for the others: at the highest dose activity change, negative = growth inhibition, hits mostly inhibitors; AID 686978, 2013; actives 15% (n = 420,000); DT40 Tdp1-/- hTDP1 cells, no CPT, ATP luminescence, 48 h; note: potency is the fitted concentration of half-maximal effect; nearly all actives have a fitted effect of over 55% in size
#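 Seeded 400 DT40-hTDP1 cells/well (vehicle DMSO, no 20 nM CPT); pinned compounds; ≥48 hr at 37 °C; CellTiter-Glo luminescence as viability measure.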
# HT1080 IDH1KD tx: HT-1080 IDH1 knockdown cell toxicity (counter line) | actives 2% (n = 360,000) | HT-1080 IDH1 knockdown viability, ATP luminescence, 48 h | Potency, µM (series often up to 46.1 µM), without a hit: at the highest dose activity, negative = toxicity, usual class: cytotoxic | AID 686971;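 note: potency is the fitted concentration of half-maximal effect; 0% = DMSO wells and -100% = cell-free medium wells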
#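 CellTiter-Glo luminescence after 48 h compound exposure at 37 degrees C of IDH1-knockdown HT-1080 cells in 5% FBS RPMI. %Activity scaled between DMSO wells and cell-free media wells, with curves fitted and assigned curve classes.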
# HT1080-NT tox: kills 2HG-producing HT-1080-NT fibrosarcoma cells. HT-1080-NT fibrosarcoma viability, CellTiter-Glo ATP luminescence, 48 h. Potency, µM (doses to about 46.1 µM), for inactives: at the top dose activity, negative = less viability, most hits filed as cytotoxic. actives 1.6% (n = 360,000). AID 686970;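 note: NT is the 2HG producing partner of a matched IDH1 knockdown line; potency is the fitted concentration of half-maximal effect; 0% = DMSO-treated cells and -100% = media-only wells without cells; nearly all actives have a fitted effect of over 55% in size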
#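 Viability of the 2HG-overproducing fibrosarcoma line after 48 hours of compound exposure at 37 degrees C was determined by luminescence with CellTiter-Glo, and concentration-effect curves were then fitted and categorized.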
# The depositor's hits bear a star; ? = inconclusive; . = not tested or not shown. Only some compounds are listed: those with a hit (about 19% of all), similar ones and a draw of the others. Unless noted, calls come from the whole dose curve; as a rule, active = well fitted curve in the direction sought with a large enough effect; inconclusive = small, poorly fitted or top-dose-only effect, or another doubt; inactive = no such curve, though single readings can be large; an effect the other way counts as inactive or inconclusive. Unless noted, % is set by controls: 0 for no effect and ±100 for the full control effect.
SMILES,DT40 TDP1 CPT,ELG1 DNA repair,IL1B secr inh,DT40 TDP1 no CPT,HT1080 IDH1KD tx,HT1080-NT tox
COc1ccc(C(=O)Nc2nnc(SCC(=O)NC3CC3)s2)cc1,1%,?,5,9%,6%,1%
Nc1ncnc2c(C3OC(CO)C(O)C3O)c[nH]c12 (stereo not given),0.16µM*,.,-104*,0.15µM*,0.15µM*,0.23µM*
CN(C)c1ccc(-c2nnn(Cc3ccccc3Br)n2)cc1,-21%,22%,-15,?,7%,-3%
CCc1c(C)nc2ncnn2c1N1CCC(C(=O)Nc2ccccc2)CC1,?,21µM*,-3,16µM*,-28%,-23%
Cc1cc(=O)[nH]c2nnc(SCc3c(F)cccc3Cl)n12,-32%,.,.,-5%,.,.
c1ccc(Cn2c(NCc3ccco3)nc3ccccc32)cc1,?,-3%,-25,18µM*,0%,3%
O=C(C[n+]1cccc(C(=O)Nc2ccccc2)c1)c1ccc([N+](=O)[O-])cc1,?,-8%,-8,?,-4%,-16%
COc1cccc(CNc2nc(NCc3ccccc3)nc3ccsc23)c1,2.1µM*,.,-55*,4.1µM*,?,21µM*
CCC(CC)CN1C(N(C)C)=NC[C@@H]1CC(C)C,16µM*,5%,3,18µM*,-1%,1%
Cc1ccc(Cl)cc1N1CCN(C(=O)CSc2nnc3n2C(C)(C)Cc2ccccc2-3)CC1,9.2µM*,12µM*,?,7.3µM*,-26%,-16%
COc1ccc(N2CCN(C(=O)C(=O)c3cccc([N+](=O)[O-])c3)CC2)cc1,?,.,8,?,20%,20%
CNC(=O)C[C@H]1C(=O)N(c2ccccc2)C[C@@H]1C,0%,.,2,-1%,9%,-2%
CC(=O)c1ccc(OC(C)C(=O)NCC2(N3CCOCC3)CCCCC2)cc1 (stereo not given),?,19%,22,?,4%,7%
O=C1N(C2CCCC2)C[C@@H]2C[C@@H](c3cccn3-c3ccccn3)N3CCC[C@@]123,-1%,4%,0,-2%,11%,10%
COC(=O)c1cc(S(=O)(=O)NCCN2CCN(c3ccccc3F)CC2)c[nH]1,?,-1%,31,17%,2%,-2%
COc1ccc(NC(=O)Nc2nnc(-c3ccccc3SCc3ccccc3)s2)cc1,18µM*,-1%,19,6.5µM*,-26%,-25%
COc1ccc(C2CC(c3cccs3)n3nc(N)nc3N2)cc1 (stereo not given),23µM*,19%,-59*,?,-3%,4%
COC(=O)c1cc(NC(=O)Nc2cccc(Cl)c2)ccc1Cl,16µM*,-1%,-97*,18µM*,?,13µM*
CC1CCN(S(=O)(=O)c2ccc3nc(Nc4ccc(C#N)cc4)ccc3c2)CC1,?,.,.,21µM*,.,.
O=C(Nc1ccc(Cl)c(Cl)c1)NC1CCS(=O)(=O)C1 (stereo not given),-5%,10%,-19,?,-13%,-7%
CCCCc1c(-c2ccccc2OC)ncn1CCc1cccc(Cl)c1,16µM*,.,-25,21µM*,?,18µM*
O=c1c(Cc2ccc(Cl)cc2Cl)c(O)ccn1CCCN1CCOCC1,14%,-1%,22,15%,0%,1%
O=C(NCc1ccc(F)cc1)c1ccc(CS(=O)(=O)c2ccc(Cl)cc2)o1,?,.,.,16µM*,.,.
CCC(=O)N1CCc2cc(S(=O)(=O)NC(Cc3ccccc3)C(=O)Nc3ccc(C)cc3)ccc21 (stereo not given),16µM*,.,.,?,.,.
COc1ccccc1N(C)S(=O)(=O)c1ccc(C(=O)Nc2ccncc2)cc1,?,12µM*,-1,18µM*,-2%,-4%
SMILES,DT40 TDP1 CPT,ELG1 DNA repair,IL1B secr inh,DT40 TDP1 no CPT,HT1080 IDH1KD tx,HT1080-NT tox
CCOc1cc(/C=N/NC(=O)CNc2cccc(C)c2)ccc1OC(=O)c1ccccc1,?,-13%,-7,18µM*,-1%,-1%
O=C(OCc1cc(=O)n2ccsc2n1)c1ccc(OC(F)F)cc1,9%,28%,-9,-19%,-7%,-2%
Cc1c(C(=O)N2CCCCC2c2cccnc2)sc2ncnc(NCc3cccs3)c12 (stereo not given),-3%,.,.,?,.,.
COc1ccc(CCCc2nnc(SCC(=O)NN)o2)c(C)c1,17%,-5%,23,?,-11%,-12%
CC(C)(C)CC(=O)NCC(c1ccc2c(c1)OCO2)N1CCOCC1 (stereo not given),3%,.,.,-4%,.,.
NC(=O)CC(NC(=O)Cc1ccc(Br)cc1)c1ccc(N2CCCCCCC2)c([N+](=O)[O-])c1 (stereo not given),?,11%,-2,-23%,-12%,-22%
CN1CCN(c2nc(-c3cccnc3)nc3scc(-c4ccccc4)c23)CC1,?,-5%,-52*,23µM*,-9%,?
CCc1ccc2[nH]c(=O)c(CN(CCCN3CCOCC3)C(=O)Nc3ccccc3)cc2c1,23µM*,-9%,0,21µM*,?,?
CCS(=O)(=O)N1Cc2cc(C(=O)NCCOC)nc(-c3cccc(-c4ccncc4)c3)c2[C@H]1CCO,-11%,.,-13,-3%,-10%,2%
Cc1ccc(C)c(CN2CCCN(Cc3cc(C)ccc3C)S2(=O)=O)c1,?,4%,9,9.2µM*,2%,-9%
COc1ccc2nc(C)cc(SCC(=O)N/N=C/c3cccc4ccccc34)c2c1,7.1µM*,?,-56*,13µM*,6.3µM*,11µM*
Cc1cc(N2CCC(C(=O)N3CCN(c4cccc(C)c4C)CC3)CC2)n2ncnc2n1,?,21µM*,-25,21µM*,-6%,-3%
O=C(Nc1cccc(S(=O)(=O)N2CCCC2)c1)c1ccncc1,?,-2%,67,-29%,-3%,-3%
O=C(COc1ccc(Cl)cc1)Nc1cc(S(=O)(=O)N2CCCCC2)ccc1N1CCCCC1,2.9µM*,-3%,14,10µM*,16%,-5%
C/C(=N/NC(=O)CN1CCN(Cc2ccccc2)CC1)c1ccc([N+](=O)[O-])cc1,4%,?,-6,?,-3%,-2%
Nc1nc(NCCCN2CCOCC2)nc(Nc2ccc(F)cc2)c1[N+](=O)[O-],?,-11%,16,?,-21%,-16%

# High-throughput results deposited in PubChem BioAssay by National Center for Advancing Translational Sciences (NCATS).
